In the library only some 3.6% were active in any assay of this set; here they are far more common.
Epigenetic reg: Quantitative High-Throughput Screen for Regulators of Epigenetic Control; 280,000 compounds, 0.2% hits; AID 1865, 2009; murine LDR cells, GFP reporter derepression, 30 h; Potency, µM (top dose mostly 53.9 µM), inactives show top-dose GFP activation, actives largely listed as activators; further: % of control where 0% means no effect; nearly all actives have a fitted effect of over 60% in size
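Readout is the number of GFP-expressing murine LDR cells, counted by cytometry following washing. Cells were treated with compound for 30 h at 37 C; the stably integrated CMV-GFP locus is normally silent.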
GCN5L2 inh: qHTS Assay for Inhibitors of GCN5L2; Histone acetyltransferase KAT2A (Homo sapiens), Q92830; GCN5L2 HAT assay, ThioGlo1 CoA-SH fluorescence; Potency, µM (series often up to 58.9 µM), inactives show top-dose activity change, negative = inhibition, actives largely listed as inhibitors; 390,000 compounds, 0.21% hits; further: on the % scale 0 is the no-effect control and ±100 the full control effect
Target sequence (Q92830 whole entry, looked up): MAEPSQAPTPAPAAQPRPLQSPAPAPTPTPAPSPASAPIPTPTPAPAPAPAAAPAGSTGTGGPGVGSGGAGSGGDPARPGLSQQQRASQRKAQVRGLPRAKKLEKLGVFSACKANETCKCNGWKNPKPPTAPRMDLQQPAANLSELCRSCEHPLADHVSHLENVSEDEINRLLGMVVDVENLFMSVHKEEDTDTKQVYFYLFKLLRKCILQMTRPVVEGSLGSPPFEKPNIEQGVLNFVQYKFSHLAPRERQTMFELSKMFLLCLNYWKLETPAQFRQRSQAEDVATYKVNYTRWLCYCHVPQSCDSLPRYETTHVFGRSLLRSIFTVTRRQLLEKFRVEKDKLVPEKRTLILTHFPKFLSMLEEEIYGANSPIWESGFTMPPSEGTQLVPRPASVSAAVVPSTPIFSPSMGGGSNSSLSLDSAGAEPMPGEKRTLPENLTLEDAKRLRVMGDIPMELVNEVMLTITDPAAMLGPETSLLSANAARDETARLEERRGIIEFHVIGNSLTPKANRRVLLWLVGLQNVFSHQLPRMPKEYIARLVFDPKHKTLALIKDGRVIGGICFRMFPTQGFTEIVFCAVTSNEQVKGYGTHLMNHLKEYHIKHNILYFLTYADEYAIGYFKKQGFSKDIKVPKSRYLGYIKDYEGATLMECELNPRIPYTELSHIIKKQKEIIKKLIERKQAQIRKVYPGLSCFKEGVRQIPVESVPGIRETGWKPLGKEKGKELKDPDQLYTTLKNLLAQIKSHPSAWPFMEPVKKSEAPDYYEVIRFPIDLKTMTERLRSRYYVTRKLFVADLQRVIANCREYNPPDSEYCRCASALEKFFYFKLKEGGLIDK
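Free CoA generated was detected with ThioGlo1 (50uM) fluorescence at Ex340nm/Em540nm, read immediately and after 20 min at room temperature. Enzyme, 20 nM in HEPES pH 7.5 buffer, saw compounds 15 min before adding 75uM H3(1-25) peptide and 70uM acetyl-CoA.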
Sfp PPTase inh: qHTS Assay for Inhibitors of Bacillus subtilis Sfp phosphopantetheinyl transferase (PPTase) | 4'-phosphopantetheinyl transferase ffp (Bacillus subtilis), Q9F4F7 | Biochemical Sfp PPTase activity, qHTS | Potency, µM, inactives show largest response in the series, negative = inhibition, usual class: inhibitors | 310,000 compounds, 3.5% hits;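 further: the enzyme is Sfp with the accession as filed and its product quenches rhodamine fluorescence; 0% = enzyme reaction without inhibitor and -100% = no enzyme wells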
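After 15 min at room temperature with compound, 15 nM Sfp received 5 uM rhodamine-CoA plus 12.5 uM BHQ-2-ybbR (50 mM Hepes pH 7.6, 10 mM MgCl2). Rate came from the fluorescence difference over 30 min, ex 525/em 598 nm.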
IMPase Li cell: qHTS Assay for Identifying the Cell-Membrane Permeable IMPase Inhibitors: Potentiation with Lithium; CHO-M1 cells, IP1 TR-FRET (IP-One), carbachol + lithium; AID 1457, 2008; 210,000 compounds, 0.35% hits; Potency, µM (highest dose often 59.4 µM), for inactives: at the top dose activity, negative = IMPase inhibition, usual class: inhibitors;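 further: IP1 builds up when IMPase is blocked and the TR-FRET signal falls; plate controls were basal vehicle for no effect and high inhibitor control for full effect; nearly all actives have a fitted effect of over 50% in size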
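IP1 accumulation measured by competitive TR-FRET in lysed CHO-M1 cells after 30 min compound exposure at 37C, with a small lithium addition to potentiate weak responses. Hill-equation AC50 from ratio and donor-channel data.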
KDM4E inh: qHTS Assay for Inhibitors of Human Jumonji Domain Containing 2E (JMJD2E); Potency, µM (series often up to 57.1 µM), for the others: top-dose activity change, negative = inhibition, usual class: inhibitors; JMJD2E catalytic domain, FDH-coupled NADH fluorescence (FDH is formaldehyde dehydrogenase); AID 2147, 2009; Lysine-specific demethylase 4E (Homo sapiens), B2RXH2; 230,000 compounds, 1.6% hits; active means well fitted inhibition curve with a large enough effect, not every such curve was filed as active; inconclusive means small, poorly fitted or top-dose-only effect, or another doubt; inactive means no such curve, though single readings can be large or run the other way;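 further: 0% = wells with enzyme and -100% = buffer wells without enzyme; nearly all actives have a fitted effect of over 50% in size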
NPSR antag: qHTS Assay for Antagonists of the Neuropeptide S Receptor: cAMP Signal Transduction; Q6W5P4; CHO-NPSR cells, cAMP TR-FRET, antagonist mode; Potency, µM (doses to about 38.3 µM), inactives show at the highest dose activity change, negative = inhibition, most hits filed as inhibitors; 220,000 compounds, 1% hits; further: on the % scale 0 is the no-effect control and ±100 the full control effect; nearly all actives have a fitted effect of over 50% in size
* marks the source's active call; other numbers are inactive results; ? = inconclusive; . = no result given; ! = repeats disagree; [ ] = another dose, or the depositor's remark. Unless noted, the call rests on the fitted dose curve; in most records, active means well fitted curve in the direction sought with a large enough effect; inconclusive means small, poorly fitted or top-dose-only effect, or another doubt; inactive means no such curve, though single readings can be large; an effect the other way counts as inactive or inconclusive. Potency means the concentration at half of the fitted maximal effect.

SMILES | Epigenetic reg | GCN5L2 inh | Sfp PPTase inh | IMPase Li cell | KDM4E inh | NPSR antag
COc1ccc(CNC(=O)C2CCN(c3nc(-c4ccccc4)nc4c3CCC4)CC2)cc1 | . | -3.4% | 50.1µM* | . | . | .
NC1(C(=O)O)C[C@H](C(=O)O)[C@H](C(=O)O)C1 (stereo partly specified) | 1.1% | -8.6% | 50.1µM*! | -1.5% | -26.5% | .
COC(=O)c1cccc(OCC(O)Cn2cnc3cc(C)c(C)cc32)c1 (stereo unspecified) | -2.7% | 0.0% | 89.1µM* | -4.7%[38.3 µM] | -4.6% | -26.7%[46.1 µM]
CC(C)OC(=O)C(C(=O)C(F)(F)F)c1cc(NS(=O)(=O)c2ccc3ccccc3c2)c2ccccc2c1O (stereo unspecified) | 0.0% | -5.3% | 56.2µM* | 11.9% | ? | ?
COc1cc(CNCCc2ccc(S(N)(=O)=O)cc2)ccc1OCc1ccc(Cl)cc1 | -2.3% | -5.3% | -97.1% | 21.0%[38.3 µM] | 0.0% | 10.6%[46.1 µM]
CCc1ccc(NC(=O)CN2C(=O)CSc3ccc(S(=O)(=O)N(C)C)cc32)cc1 | -2.6% | 3.6% | . | . | . | .
Cc1c(Cl)cccc1NC(=O)Nc1nnc(N(C)C2CCCCC2)s1 | -4.2% | -5.6% | . | . | . | .
CCOC(=O)CN(Cc1ccccc1)C(C(=O)NC1CCCCC1)c1ccccc1 (stereo unspecified) | 7.4% | -20.2% | . | . | . | .
COc1ccc(CCn2c(NCc3ccco3)nc3c2c(=O)[nH]c(=O)n3C)cc1 | 8.4% | -5.3% | -5.2% | 4.3%[38.3 µM] | 6.4% | 2.0%[46.1 µM]
O=C(Cc1nc2ccccc2[nH]1)c1ccc([N+](=O)[O-])cc1 | -2.9% | -9.9% | 15.8µM* | . | ? | 28.9%
CCOC(=O)c1cnc2c(OC)cccc2c1N1CCN(c2ccccn2)CC1 | -2.2% | -6.4% | 6.1% | 7.0% | 1.1% | -28.2%
Cc1cc(=O)n(C2CCS(=O)(=O)C2)[nH]1 (stereo unspecified) | 2.1% | -8.8% | -4.1% | 7.1% | 22.4µM* | -21.2%
O=C(CSC(=S)N1CCCC1)N1CCN(S(=O)(=O)c2cccc([N+](=O)[O-])c2)CC1 | . | -1.8% | 50.1µM* | . | . | .
O=C(COC(=O)c1ccc(S(=O)(=O)NCc2ccco2)cc1)NC1CCCCCC1 | 2.7% | -0.6% | 56.2µM* | 16.1%[38.3 µM] | -2.3% | -8.4%[46.1 µM]
CC1CCCCN1C(=O)CSc1nc2ccccc2nc1Cc1ccccc1 (stereo unspecified) | -1.2% | -8.1% | . | . | . | .
NC(=O)Cn1c(=O)n(C2CCCCC2)c(=O)c2c3c(sc21)CCCCC3 | -0.1% | -1.2% | 50.1µM* | 9.4% | 2.8% | -45.6%
O=S(=O)(O)c1cc(N=Nc2cccc3ccccc23)c(O)c2ncccc12 | . | . | . | -3.4% | . | .
CC1(C)c2ccccc2N2CCC(=O)NC21/C=C/c1ccco1 (stereo unspecified) | 2.2% | -4.9% | 39.8µM* | 2.7%[38.3 µM] | ? | -5.4%[46.1 µM]
CC1(OC(=O)c2ccc(Cl)nc2)C(=O)C=C2C=C3CCCN3C=C2C1=O (stereo unspecified) | -0.2% | -22.6% | ? | 11.1% | 5.62µM* | 8.8%
CNc1oc(Cc2ccccc2)nc1S(=O)(=O)c1ccccc1 | 0.0% | -2.5% | 50.1µM* | 17.6%[38.3 µM] | -25.0% | 1.8%[46.1 µM]
Cc1ccc(-c2nn(-c3ccccc3)cc2CO)cc1 | . | -1.6% | 4.6% | . | . | .
CN(C)CCCN(C(=O)c1ccc(S(=O)(=O)N(C)C2CCCCC2)cc1)c1nc2ccc(Br)cc2s1 | . | -6.3% | 39.8µM* | . | . | .
C/C=C(\C)C(=O)NCCN1C2=NC[C@@H](Cc3ccccc3)N2C[C@H]1Cc1ccc(O)cc1 | 0.1% | -5.0% | 14.3% | 5.4% | 0.3% | -32.0%
C[Si](C)(C)C#Cc1ccccc1NC(=S)Nc1ccccc1 | 1.0% | . | 79.4µM* | 4.8% | ? | .
